# Unmarked numbers belong to inactive results. Where a call stands in place of a potency, no number is given. Activity calls are given as the source filed them. Unless noted, calls come from the whole dose curve; as a rule, active = well fitted curve in the direction sought with a large enough effect in the repeat runs; inconclusive = weak or mixed curves; inactive = no such curve, though single readings can be large; an effect the other way counts as inactive or inconclusive.
# Experiments:
# [1] = qHTS assay for small molecules that induce genotoxicity in human embryonic kidney cells expressing luciferase-tagged ATAD5 (AID 651632); note: nearly all actives have a fitted effect of over 15% in size
# Outline: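 Luminescent reporter readout, HEK293T ATAD5-luc line: 16 hr drug exposure (37C, 5% CO2) followed by Amplite, 30 min RT.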
# [2] = qHTS assay for small molecule agonists of the p53 signaling pathway - cell viability (AID 651633; calls by dose curve;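 note: p53RE-bla HCT reporter cells with a stable beta-lactamase p53 reporter; series mostly up to about 83 µM; nearly all actives have a fitted effect of over 30% in size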)
# Outline: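 p53RE-bla cells, seeded at 4,000 per well and rested 5 h at 37 C/5% CO2, received compounds in DMSO for 16 h at 37 C. CellTiter-Glo was then added, and luminescence was read after 30 min at room temperature to gauge cytotoxicity.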
# [3] = qHTS assay for small molecules that induce genotoxicity in human embryonic kidney cells expressing luciferase-tagged ATAD5 - cell viability (AID 651634; calls by dose curve; note: nearly all actives have a fitted effect of over 25% in size)
# Outline: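 Viability read: CellTiter-Fluor fluorescence, 30 min at 37C. Cells: HEK293T, luciferase-tagged ATAD5. Exposure: 15.5 hr, 37C, 5% CO2, compound or DMSO vehicle.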
# [4] = qHTS assay for small molecule disruptors of the mitochondrial membrane potential - cell viability (AID 720634; calls by dose curve;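 note: human HepG2 liver cancer cells; series mostly up to about 83 µM; nearly all actives have a fitted effect of over 20% in size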)
# Outline: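 HepG2, 1 hr compound, 37 C. ATP luminescence via CellTiter-Glo, 30 min RT, same well as m-MPI.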
# [5] = qHTS assay for small molecule disruptors of the mitochondrial membrane potential (AID 720635)
# Outline: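 HepG2 cells (2,000/well) attached overnight at 37C, then took compound for 1 hr at 37C, 5% CO2. Mito-MPS dye was added for 30 min; fluorescence was read at 490/535 nm (monomers) and 540/590 nm (aggregates).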
# [6] = qHTS assay to test for compound auto fluorescence at 590 nm (red) in HepG2 cells (AID 720674)
# Outline: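 Intrinsic compound fluorescence in the red window (Ex/Em 540/590 nm) is measured in attached HepG2 cells exposed for 1 hr, DMSO vehicle as baseline, benchmarked to Rose Bengal sodium.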
# [7] = qHTS assay to test for compound auto fluorescence at 535 nm (green) in HepG2 cells (AID 720675)
# [8] = qHTS assay to test for compound auto fluorescence at 460 nm (blue) in HEK293 cells (AID 720678)
# Outline: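 HEK293 cells (2,000/well, medium with 10% dialyzed FBS) attached 4-5 hr, then exposed to compound overnight at 37C, 5% CO2. Blue fluorescence read at 405/460 nm, with triamterene as reference fluorophore.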
# [9] = qHTS assay to test for compound auto fluorescence at 590 nm (red) in HEK293 cells (AID 720679)
# Outline: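 HEK293 cells (2,000/well, 10% dialyzed FBS) attached 4-5 hr, then dosed with compound or DMSO and incubated overnight at 37C, 5% CO2. Red fluorescence read at 540/590 nm, Rose Bengal sodium as reference fluorophore.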
# [10] = qHTS assay to test for compound auto fluorescence at 535 nm (green) in HEK293 cells (AID 720680)
# [11] = qHTS assay to test for compound auto fluorescence at 460 nm (blue) in HEK293 cell free culture (AID 720681)
# Outline: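 Test compounds were pinned into cell-free culture medium (DMEM with 10% FBS) and fluorescence was read directly at Ex/Em 405/460 nm. Signals were expressed as fluorescence equivalents of triamterene, with DMSO vehicle as control.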
# [12] = qHTS assay to test for compound auto fluorescence at 535 nm (green) in HEK293 cell free culture (AID 720682)
# Outline: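 Intrinsic compound fluorescence is measured in culture medium containing 10% FBS, with excitation at 485 nm and detection at 535 nm, referenced to fluorescein.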
# [13] = qHTS assay to test for compound auto fluorescence at 590 nm (red) in HEK293 cell free culture (AID 720683)
# Outline: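 Tox21 10K library compounds were pinned into cell-free DMEM with 10% FBS and fluorescence was read at excitation 540 nm. Activity is expressed as Rose Bengal sodium equivalency.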
# [14] = qHTS assay to test for compound auto fluorescence at 590 nm (red) in HepG2 cell free culture (AID 720684)
# Outline: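 Red fluorescence (540 nm excitation, 590 nm emission) was measured after compound transfer into cell-free MEM supplemented with 10% FBS. Values are equivalencies against Rose Bengal sodium.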
# [15] = qHTS assay to test for compound auto fluorescence at 460 nm (blue) in HepG2 cell free culture (AID 720685)
# Outline: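 Compound (23 nL) or DMSO pinned into cell-free MEM with 10% FBS; blue fluorescence read at 405/460 nm excitation/emission, expressed as auto-fluorescence equivalency to triamterene.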
# [16] = qHTS assay to test for compound auto fluorescence at 535 nm (green) in HepG2 cell free culture (AID 720686)
# [17] = qHTS assay to test for compound auto fluorescence at 460 nm (blue) in HepG2 cells (AID 720687)
# Outline: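 Cells (2,000/well in MEM with 10% FBS) attached overnight at 37 C, then were exposed to compound or DMSO for 1 hr at 37 C, 5% CO2. Fluorescence read at Ex/Em 405/460 nm, expressed as triamterene-equivalent signal.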
# [18] = target: Glucocorticoid receptor (Homo sapiens) (UniProt P04150); assay: qHTS assay to identify small molecule agonists of the glucocorticoid receptor (GR) signaling pathway (AID 720691; active = well fitted activation curve with a large enough effect in the signal ratio in the repeat runs, not every such curve was filed as active; inconclusive = weak or mixed curves, or effect the other way; inactive = no such curve, though single readings can be large or run the other way; the % refers to the signal ratio; note: potency is the fitted concentration of half-maximal effect)
# Sequence of Glucocorticoid receptor (Homo sapiens) (P04150 whole entry, looked up): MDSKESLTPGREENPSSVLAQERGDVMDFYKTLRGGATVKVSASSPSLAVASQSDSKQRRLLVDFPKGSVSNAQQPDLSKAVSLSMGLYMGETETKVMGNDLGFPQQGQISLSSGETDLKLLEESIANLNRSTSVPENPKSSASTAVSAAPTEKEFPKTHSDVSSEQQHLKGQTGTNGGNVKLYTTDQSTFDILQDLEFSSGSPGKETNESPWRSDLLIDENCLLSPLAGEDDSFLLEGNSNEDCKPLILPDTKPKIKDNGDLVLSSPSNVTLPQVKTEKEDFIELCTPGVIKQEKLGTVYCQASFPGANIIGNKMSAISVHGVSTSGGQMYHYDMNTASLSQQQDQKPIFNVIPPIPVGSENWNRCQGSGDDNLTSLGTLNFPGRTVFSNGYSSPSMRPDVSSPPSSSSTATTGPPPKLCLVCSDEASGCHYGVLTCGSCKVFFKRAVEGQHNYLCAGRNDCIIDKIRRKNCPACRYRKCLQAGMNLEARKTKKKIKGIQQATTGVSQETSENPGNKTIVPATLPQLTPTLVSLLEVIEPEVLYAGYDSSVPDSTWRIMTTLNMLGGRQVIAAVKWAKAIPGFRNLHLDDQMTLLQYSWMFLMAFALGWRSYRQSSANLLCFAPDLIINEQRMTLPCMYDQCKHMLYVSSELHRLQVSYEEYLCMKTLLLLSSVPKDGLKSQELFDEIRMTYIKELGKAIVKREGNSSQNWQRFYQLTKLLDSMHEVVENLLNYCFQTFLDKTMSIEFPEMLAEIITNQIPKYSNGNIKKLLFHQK
# Outline: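 qHTS in GR-bla HeLa cells: 4 h settling at 37 C/5% CO2, 18 h compound incubation at 37 C, 2 h LiveBLAzer B/G FRET substrate at room temperature, fluorescence intensity measured.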
# [19] = target: Glucocorticoid receptor (Homo sapiens) (UniProt P04150); assay: qHTS assay to identify small molecule antagonists of the glucocorticoid receptor (GR) signaling pathway (AID 720692; active = well fitted inhibition curve with a large enough effect in the signal ratio in the repeat runs, not every such curve was filed as active; inconclusive = weak or mixed curves, or effect the other way; inactive = no such curve, though single readings can be large or run the other way; the % refers to the signal ratio)
# Outline: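 Inhibition of glucocorticoid signalling is measured in HeLa cells with a GRE-controlled beta-lactamase reporter; cells are co-treated with compound and 5 nM dexamethasone (final) for 18 h before FRET substrate readout.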
smiles,measurement,setting,value
CCCCCCCCCCCCCCCCI,outcome,[1],inactive
same,outcome,[2],inactive
same,Potency,[3],inactive
same,outcome,[4],inactive
same,Potency,[5],inactive
same,"fluorescence, relative to Rose Bengal",[6],0.0421% [at 18.6 µM]
same,"fluorescence, % of fluorescein control",[7],-0.0199% [at 18.6 µM]
same,"fluorescence, % of triamterene",[8],0.0613% [at 18.6 µM]
same,"fluorescence, % of fluorescent control",[9],0.21% [at 18.6 µM]
same,"fluorescence, % of fluorescein",[10],0.0243% [at 18.6 µM]
same,"fluorescence, % of fluorescent control",[11],-0.0222% [at 18.6 µM]
same,activity change,[12],-0.0077% [at 18.6 µM]
same,"fluorescence, % of fluorescent control",[13],0.0155% [at 18.6 µM]
same,"fluorescence, % of Rose Bengal",[14],-0.0349% [at 18.6 µM]
same,"fluorescence, % of fluorescent control",[15],-0.142% [at 18.6 µM]
same,"fluorescence, % of fluorescein control",[16],0.0097% [at 18.6 µM]
same,"fluorescence, % of fluorescent control",[17],0.151% [at 18.6 µM]
CCOC(=O)CC#N,outcome,[1],inactive
same,outcome,[2],inactive
same,Potency,[3],inactive
same,outcome,[4],inactive
same,Potency,[5],inactive
same,outcome,[6],inactive
same,outcome,[8],inactive
same,outcome,[9],inactive
same,outcome,[10],inactive
same,outcome,[12],inactive
same,outcome,[13],inactive
same,outcome,[14],inactive
same,outcome,[16],inactive
same,Potency,[18],inactive
same,outcome,[19],inactive
C=COCCOCCOC=C,outcome,[1],inactive
same,outcome,[2],inactive
same,Potency,[3],inactive
same,outcome,[4],inactive
same,Potency,[5],inactive
same,outcome,[6],inactive
same,outcome,[7],inactive
same,outcome,[8],inactive
same,outcome,[9],inactive
same,outcome,[10],inactive
same,outcome,[11],inactive
same,outcome,[12],inactive
same,outcome,[13],inactive
same,outcome,[14],inactive
same,outcome,[16],inactive
same,outcome,[17],inactive
same,Potency,[18],inactive
Nc1cc(C(=O)O)ccc1Cl,outcome,[1],inactive
same,outcome,[2],inactive
same,Potency,[3],inactive
same,outcome,[4],inactive
same,Potency,[5],inactive
same,outcome,[7],inactive
same,outcome,[8],inactive
same,outcome,[9],inactive
same,outcome,[10],inactive
same,outcome,[11],inactive
same,outcome,[12],inactive
same,outcome,[13],inactive
same,outcome,[14],inactive
same,outcome,[15],inactive
same,outcome,[16],inactive
same,outcome,[17],inactive
CCCCCCCCOC(C)=O,outcome,[1],inactive
same,outcome,[2],inactive
same,Potency,[3],inactive
same,outcome,[4],inactive
same,outcome,[6],inactive
same,outcome,[7],inactive
same,outcome,[8],inactive
same,outcome,[9],inactive
same,outcome,[10],inactive
same,outcome,[11],inactive
same,outcome,[12],inactive
same,outcome,[13],inactive
same,outcome,[14],inactive
same,outcome,[15],inactive
same,outcome,[16],inactive
same,outcome,[17],inactive
CC1=CC[C@H](CC=O)C1(C)C,outcome,[1],inactive
same,outcome,[2],inactive
same,Potency,[3],inactive
same,Potency,[5],inactive
same,outcome,[6],inactive
same,outcome,[7],inactive
same,outcome,[9],inactive
same,outcome,[10],inactive
same,outcome,[11],inactive
same,outcome,[12],inactive
same,outcome,[13],inactive
same,outcome,[14],inactive
same,outcome,[16],inactive
same,outcome,[17],inactive
same,Potency,[18],inactive
CCCCC(CC)C(=O)OC(C)C (stereo unspecified),outcome,[1],inactive
same,outcome,[2],inactive
same,Potency,[3],inactive
same,outcome,[4],inactive
same,outcome,[7],inactive
same,outcome,[8],inactive
same,outcome,[9],inactive
same,outcome,[10],inactive
same,outcome,[11],inactive
same,outcome,[12],inactive
same,outcome,[13],inactive
same,outcome,[14],inactive
same,outcome,[15],inactive
same,outcome,[16],inactive
same,Potency,[18],inactive
same,outcome,[19],inactive
CCOC(=O)CCCCCCCCC(=O)OCC,outcome,[1],inactive
same,outcome,[2],inactive
same,Potency,[3],inactive
same,outcome,[6],inactive
same,outcome,[8],inactive
same,outcome,[9],inactive
same,outcome,[10],inactive
same,outcome,[12],inactive
same,outcome,[13],inactive
same,outcome,[14],inactive
same,outcome,[15],inactive
same,outcome,[16],inactive
same,outcome,[17],inactive
CCOC(=O)C(C)(C)C,outcome,[1],inactive
same,outcome,[2],inactive
same,Potency,[3],inactive
same,Potency,[5],inactive
same,outcome,[7],inactive
same,outcome,[8],inactive
same,outcome,[9],inactive
same,outcome,[10],inactive
same,outcome,[12],inactive
same,outcome,[13],inactive
same,outcome,[14],inactive
same,outcome,[15],inactive
same,outcome,[16],inactive
same,outcome,[17],inactive
Cc1c(C(C)C)c(=O)n(-c2ccccc2)n1C,outcome,[1],inactive
same,outcome,[2],inactive
same,Potency,[3],inactive
same,outcome,[4],inactive
same,outcome,[6],inactive
same,outcome,[8],inactive
same,outcome,[9],inactive
same,outcome,[10],inactive
same,outcome,[11],inactive
same,outcome,[12],inactive
same,outcome,[13],inactive
same,outcome,[14],inactive
same,outcome,[15],inactive
same,outcome,[16],inactive
same,outcome,[17],inactive
CC(=O)OCCCc1ccccc1,outcome,[1],inactive
same,outcome,[2],inactive
same,Potency,[3],inactive
same,outcome,[4],inactive
same,outcome,[8],inactive
same,outcome,[9],inactive
same,outcome,[10],inactive
same,outcome,[11],inactive
same,outcome,[12],inactive
same,outcome,[13],inactive
same,outcome,[14],inactive
same,outcome,[15],inactive
same,outcome,[16],inactive
same,outcome,[17],inactive
CC(=O)OCC(=O)[C@@]1(O)[C@H](OC(C)=O)C[C@H]2[C@@H]3CCC4=CC(=O)C=C[C@]4(C)[C@@]3(F)[C@@H](O)C[C@@]21C,outcome,[1],inactive
same,outcome,[2],inactive
same,Potency,[3],inactive
same,outcome,[4],inactive
same,outcome,[6],inactive
same,outcome,[7],inactive
same,outcome,[9],inactive
same,outcome,[10],inactive
same,outcome,[11],inactive
same,outcome,[12],inactive
same,outcome,[13],inactive
same,outcome,[14],inactive
same,outcome,[15],inactive
same,outcome,[16],inactive
same,outcome,[17],inactive
same,Potency,[18],134 nM [inconclusive] (active)
C=CCOc1c(Br)cc(Br)cc1Br,outcome,[1],inactive
same,outcome,[2],inactive
same,Potency,[3],inactive
same,outcome,[4],inactive
same,outcome,[6],inactive
same,outcome,[8],inactive
same,outcome,[9],inactive
same,outcome,[10],inactive
same,outcome,[11],inactive
same,outcome,[12],inactive
same,outcome,[13],inactive
same,outcome,[14],inactive
same,outcome,[15],inactive
same,outcome,[16],inactive
same,Potency,[18],inactive
CN[C@@H]1[C@H](O)[C@H](NC)[C@H]2O[C@@]3(O)C(=O)C[C@@H](C)O[C@H]3O[C@@H]2[C@H]1O,outcome,[1],inactive
same,outcome,[2],inactive
same,Potency,[3],inactive
same,Potency,[5],inactive
same,"fluorescence, relative to Rose Bengal",[6],-0.0467% [at 18.6 µM]
same,"fluorescence, % of fluorescein control",[7],-0.162% [at 18.6 µM]
same,"fluorescence, % of fluorescent control",[9],0.0398% [at 18.6 µM]
same,"fluorescence, % of fluorescein",[10],0.0714% [at 18.6 µM]
same,"fluorescence, % of fluorescent control",[11],0.0087% [at 18.6 µM]
same,activity change,[12],0.0093% [at 18.6 µM]
same,"fluorescence, % of fluorescent control",[13],0.386% [at 18.6 µM]
same,"fluorescence, % of fluorescent control",[15],0.0605% [at 18.6 µM]
same,"fluorescence, % of fluorescein control",[16],0.0131% [at 18.6 µM]
same,"fluorescence, % of fluorescent control",[17],0.0309% [at 18.6 µM]
same,Potency,[18],inactive
Cc1ccccc1C,outcome,[1],inactive
same,outcome,[2],inactive
same,Potency,[3],inactive
same,outcome,[6],inactive
same,outcome,[7],inactive
same,outcome,[9],inactive
same,outcome,[10],inactive
same,outcome,[11],inactive
same,outcome,[12],inactive
same,outcome,[13],inactive
same,outcome,[15],inactive
same,outcome,[16],inactive
same,Potency,[18],inactive
CNCc1ccccc1,outcome,[1],inactive
same,outcome,[2],inactive
same,Potency,[3],inactive
same,outcome,[4],inactive
same,outcome,[7],inactive
same,outcome,[8],inactive
same,outcome,[9],inactive
same,outcome,[10],inactive
same,outcome,[11],inactive
same,outcome,[12],inactive
same,outcome,[13],inactive
same,outcome,[14],inactive
same,outcome,[15],inactive
same,outcome,[16],inactive

# — PubChem BioAssay (Tox21)
